Compound activity (PubChem BioAssay)
VP16 counter: Gal4-VP16 reporter inhibition counter-screen; Drosophila S2 Gal4-VP16 UAS-luciferase, luminescence, 20 h; Potency, µM (titrated, usually from 53.6 µM), most hits filed as inhibitors; 310,000 compounds, 3.5% hits; AID 2546;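 further: Gal4-VP16 expression switched on by copper sulfate through the metallothionein promoter; nearly all actives have a fitted effect of over 50% in size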
LDHA inh: blocks human lactate dehydrogenase A; AID 1347041; purified LDHA, NADH/diaphorase-resazurin fluorescence; hits give low values; 480,000 compounds, 0.15% hits; activity change, % (values are at about 110 or 230 µM); P00338; in the data active means activity change below about -30%; inconclusive means mostly about -25% to -30%
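Remaining NADH was detected by diaphorase (0.133 mg/mL) converting 37 µM resazurin to fluorescent resorufin, read at 0 and 20 minutes. The preceding 5-minute room-temperature reaction used 2 nM LDHA, 0.2 mM sodium pyruvate and 0.06 mM NADH at pH 7.4.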
DT40 TDP1 no CPT: qHTS for Inhibitors of human tyrosyl-DNA phosphodiesterase 1 (TDP1): qHTS in cells in absence of CPT; DT40 Tdp1-/- hTDP1 cells, no CPT, ATP luminescence, 48 h; Potency, µM (series often up to 46.2 µM), usual class: inhibitors; AID 686978, 2013; 420,000 compounds, 15% hits; further: nearly all actives have a fitted effect of over 55% in size
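A cellular qHTS used chicken DT40 cells lacking endogenous Tdp1 but carrying stably transfected human TDP1. Compounds were applied without camptothecin, and cell growth kinetics were judged by ATP-dependent luminescence after ≥48 hr.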
DT40 TDP1 CPT: growth inhibition of DT40 Tdp1-/-;hTDP1 cells with camptothecin (screen for TDP1 inhibitors). chicken DT40 Tdp1-/-;hTDP1 cells + 20 nM CPT, ATP luminescence, 48 h. Potency, µM (titrated, usually from 46.2 µM), hits mostly inhibitors. 420,000 compounds, 12% hits. AID 686979; further: nearly all actives have a fitted effect of over 55% in size
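Cell growth measured by CellTiter-Glo luminescence after a minimum 48 h, 37 C compound exposure with 20 nM CPT in Tdp1-knockout DT40 cells stably expressing hTDP1, seeded 400/well; qHTS titration format.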
IL-1B inflam inh: blocks inflammasome-driven IL-1 beta release; THP-1 LPS/ATP IL-1B secretion, AlphaLISA, 16 h; hits give low values; activity change, % at 57.5 µM; 360,000 compounds, 4.7% hits; AID 743279; in the data active means activity change below about -50%; inconclusive means mostly about -30% to -49%
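THP-1 cells pretreated 1 hr with compounds (up to 57.5 uM final), then stimulated with LPS (250 ng/mL final) plus ATP (1.25 mM final); secreted IL-1B measured by AlphaLISA after 16 hr, decreased signal indicating inhibition.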
RORgamma inh: inhibitors of mouse ROR gamma transcriptional activity. P51450. Drosophila S2 Gal4-RORgamma UAS-luciferase reporter, 20 h. Potency, µM (top dose mostly 53.6 µM), usual class: inhibitors. 310,000 compounds, 5.4% hits. AID 2551; further: nearly all actives have a fitted effect of over 60% in size
Target sequence (P51450 whole entry, looked up, the tested form may be a part): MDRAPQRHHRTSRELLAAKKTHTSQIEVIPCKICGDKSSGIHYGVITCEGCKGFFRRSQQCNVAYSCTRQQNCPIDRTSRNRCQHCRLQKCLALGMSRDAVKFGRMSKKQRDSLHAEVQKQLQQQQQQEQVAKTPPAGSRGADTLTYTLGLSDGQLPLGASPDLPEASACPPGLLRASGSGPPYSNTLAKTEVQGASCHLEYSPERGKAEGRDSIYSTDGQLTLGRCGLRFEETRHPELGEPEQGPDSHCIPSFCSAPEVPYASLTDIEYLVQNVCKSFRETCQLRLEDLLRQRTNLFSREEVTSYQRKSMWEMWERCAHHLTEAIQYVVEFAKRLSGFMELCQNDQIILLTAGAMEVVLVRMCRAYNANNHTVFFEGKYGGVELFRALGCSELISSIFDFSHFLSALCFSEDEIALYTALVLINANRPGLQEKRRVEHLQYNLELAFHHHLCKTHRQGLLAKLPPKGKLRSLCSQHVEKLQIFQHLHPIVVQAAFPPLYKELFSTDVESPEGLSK
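Luminescence from a UAS-regulated Photinus luciferase reporter in stably transfected Drosophila Schneider cells is measured; decreased signal marks ROR gamma inhibition. Fusion expression is induced by 700 uM copper sulfate for 20 hr.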
Numbers stand for hits; . = inactive; ? = inconclusive; / = not tested or not shown. A selection: hits, their analogues and other compounds. The true share with any hit is near 18%. Unless noted, the call rests on the fitted dose curve; in most records, active means well fitted curve in the direction sought with a large enough effect; inconclusive means small, poorly fitted or top-dose-only effect, or another doubt; inactive means no such curve, though single readings can be large; an effect the other way counts as inactive or inconclusive.

SMILES | VP16 counter | LDHA inh | DT40 TDP1 no CPT | DT40 TDP1 CPT | IL-1B inflam inh | RORgamma inh
Cc1ccc(NC(=S)N(CCN(C)C)Cc2cc3cc(C)ccc3[nH]c2=O)cc1 | . | . | ? | ? | -68 | .
CC(C)CNC(=O)Nc1ccc(F)c(Cl)c1 | . | . | . | . | ? | .
CCOc1ccccc1N1C(=O)c2ccc(C(=O)Nc3cccnc3)cc2C1=O | 12.6µM | . | . | . | . | .
O=S(=O)(c1ccccc1)c1nnn2c1nc(NCc1ccccc1)c1cc(Cl)ccc12 | / | . | ? | 18µM | / | /
C=CCNCc1ccccc1OCc1ccc(C)cc1 | / | . | / | / | / | /
COC(=O)c1ccccc1NC(=O)c1ncoc1-c1ccco1 | / | . | ? | 13µM | / | /
COc1ccc(OC)c(NC(=O)c2cc(-c3cc(C)c(C)cc3O)n[nH]2)c1 | . | . | ? | . | . | .
S=C(NCC1CCCO1)Nc1ccc(Cl)cc1 (configuration not stated) | ? | . | . | . | . | 10µM
COC(=O)c1ccc(NC(=S)NC2CCCCC2C)cc1 (configuration not stated) | 3.55µM | . | 25.9µM | 23.1µM | . | 7.94µM
O=C(Nc1ccccc1Cl)c1cc(=O)c2cc(Cl)ccc2o1 | / | . | / | / | / | /
CN(C)C(=O)CN1CCCC1c1ccc2c(c1)OCCO2 (configuration not stated) | / | . | / | / | / | /
CCOC(=O)c1c(S(=O)(=O)N2CCCC(C(=O)N3CCN(c4cccc(C)c4C)CC3)C2)c(C)n(C)c1C (configuration not stated) | / | . | 9.2µM | 7.31µM | / | /
CCOC(=O)c1c(C)[nH]c(C(=O)OC(C(=O)N(C)C)c2ccccc2)c1C (configuration not stated) | / | . | 10µM | 10µM | / | /
CN1CCC(NC(=O)c2cc(-c3cccc(Br)c3)nc3ccccc23)CC1 | . | . | ? | ? | -79.1 | ?
O=C(Nc1ccccc1)c1ccc(NCc2cccnc2)c(S(=O)(=O)N2CCOCC2)c1 | . | . | 15µM | . | . | .
Cc1cccc(N2CCN(C(=O)CNC(=O)c3cccc([N+](=O)[O-])c3)CC2)c1C | . | . | 18µM | ? | . | ?
COc1ccc(NS(=O)(=O)c2cc(-c3n[nH]c(=O)c4c3CCCC4)ccc2C)c(OC)c1 | / | . | / | / | / | /
CCc1ccc(-c2nc(CN3CCC(C(=O)NCCc4ccc(C)cc4)CC3)c(C)o2)cc1 | / | . | ? | . | / | /
Cc1ccc(C(=O)NCc2sccc2C)cn1 | / | . | / | / | / | /
COc1cc(NC(=S)Nc2ccccn2)c(OC)cc1Cl | 7.08µM | . | ? | . | . | 1.26µM
COc1ccccc1NC(=S)NC(=O)/C=C/c1cccs1 | 11µM | . | ? | . | . | 4.5µM
COC(=O)c1ccccc1NC(=O)c1onc(C)c1Cl | . | . | . | . | . | .
C#Cc1cccc(NC(=O)CCC(=O)c2ccc3c(c2)CCC3)c1 | / | . | / | / | / | /
CCOC(=O)c1cc2c(=O)n3ccccc3nc2n(CC2CCCO2)c1=NC(C)=O (configuration not stated) | . | . | . | . | . | ?
O=C1/C(=C/c2ccccc2Cl)SC(=S)N1CCC(=O)N1CCCCC1CCO (configuration not stated) | . | . | 10.3µM | 16.4µM | ? | .
SMILES | VP16 counter | LDHA inh | DT40 TDP1 no CPT | DT40 TDP1 CPT | IL-1B inflam inh | RORgamma inh
C=Cn1cc[n+](CC(=O)c2ccc(C)cc2)c1 | . | . | . | . | . | .
O=C(O)c1ccc(/C=C/C(=O)c2ccc3c(c2)OCCCO3)cc1 | 10µM | . | 23.1µM | ? | -102.7 | 5.01µM
Cc1nn(Cc2ccccc2Cl)c(C)c1NC(=O)c1cc(-c2ccc(F)cc2)on1 | ? | . | . | ? | . | .
COc1ccc(CCNC(=O)c2nnn(-c3cccc(C)c3)c2N)cc1OC | . | . | ? | ? | . | .
COc1ccc(CCNC(=O)[C@@H](NC(=O)N2CCn3c2nc2ccccc23)C(C)C)cc1OC | . | . | ? | ? | . | .
O=C(NCc1ccccc1)C1Cc2c(-c3cccc(F)c3)ccnc2O1 (configuration not stated) | / | . | 0.92µM | 0.92µM | . | /
O=C(NC(=S)N1CCN(c2ccccc2)CC1)c1ccc(S(=O)(=O)N2CCOCC2)cc1 | 0.63µM | . | ? | ? | . | 0.71µM
CC12CCC(=O)C=C1CCC1C2CCC2(C)C(c3csc(N)n3)CCC12 (configuration not stated) | / | . | 5.8µM | 5.8µM | -82 | /
COc1ccc(-c2ccc(CN3C(C(C)C)C(=O)N(Cc4cn(CC5CCCCC5)nn4)CCS3(=O)=O)cc2)cc1OC (configuration not stated) | / | . | 1.6µM | ? | ? | /
CC(C)C(NC(=O)c1c(F)cccc1F)C(=O)N1CCN(c2ccccc2F)CC1 (configuration not stated) | . | . | . | . | . | .
CCN(CC(=O)NC)S(=O)(=O)N1CCCCCC1 | / | . | / | / | / | /
Cc1ccc(-c2noc(COC(=O)Cc3n[nH]c(=O)c4ccccc34)n2)cc1F | / | . | / | / | / | /
CC(C)(C)c1ccc(C(=O)C2CCCN(C(=O)CN3CCCC3=O)C2)cc1 (configuration not stated) | . | . | ? | ? | . | .
Cc1nn(-c2ccccc2)c(C)c1CN(C)C(=O)CNC(=O)c1ccc(Cl)cc1 | / | . | / | / | / | /
COc1ccc(C(=O)NCC(c2ccc3c(c2)OCO3)N2CCN(c3ccc(F)cc3)CC2)cc1 (configuration not stated) | / | . | 1.64µM | 3.26µM | / | /
Cc1cc(Cl)ccc1OCC(=O)N/N=C/c1ccncc1 | . | . | ? | . | . | .
CC(C)(C)NC(=O)C(C1CC1)n1c(-c2ccccc2)nc2ccccc21 (configuration not stated) | / | . | 8.2µM | 10µM | . | /
N#Cc1cccc(NC(=O)CSc2nnc(-c3ccc(F)cc3)n2CC2CCCO2)c1 (configuration not stated) | / | . | / | / | / | /
COc1ccc(-c2cc(C(F)(F)F)nc(NCc3ccccc3)n2)cc1 | / | . | ? | 26µM | / | /
Cc1cccn2c(=O)cc(COc3ccccc3NC(=O)Nc3ccccc3F)nc12 | / | . | / | / | / | /
CCOc1cc(/C=N\NC(=O)c2ccc(NC(=O)C(C)(C)C)cc2)ccc1OC(=O)c1cccc(C)c1 | . | . | 8.2µM | 11.6µM | . | .
CCn1nc(C(=O)OCc2cc(=O)oc3cc(O)ccc23)c2ccccc2c1=O | / | . | / | / | / | /
CN1CCN(NC(=O)Nc2ccc(Br)cc2Cl)CC1 | . | . | . | . | -50 | .
COCCCN1C(=O)c2[nH]nc(-c3cc(C)ccc3O)c2C1c1ccc(F)cc1 (configuration not stated) | / | . | ? | ? | / | /
CC(=O)C1=C(c2ccccc2)NC(=S)NC1c1ccc(O)c(O)c1 (configuration not stated) | . | . | . | . | . | .
Cn1c(-c2ccc3c(c2)OCO3)cnc1NCc1ccc(Cl)cc1 | . | . | 18.4µM | ? | . | .
CCNC(=O)CCn1nc(-c2ccccc2)c2ccccc2c1=O | / | . | / | / | / | /
CCOC(=O)c1ccc(N2C(=O)c3n[nH]c(-c4ccco4)c3C2c2cccc(F)c2)cc1 (configuration not stated) | / | . | 20.6µM | 18.4µM | / | /
C=CCNC(=S)NCCCOC | / | . | / | / | / | /
CCOc1cc(/C=N\NC(=O)c2ccc(NC(=O)C(C)(C)C)cc2)ccc1OC(=O)c1ccc(C)cc1 | . | . | 29.1µM | ? | . | .
